IDE cell activ: boosts human insulin-degrading enzyme activity in HEK cells; P14735; FAbeta-B cleavage, fluorescence polarization; 0% vehicle, 100% cell-free pure enzyme wells; activation, % at 5.96 µM; 340,000 compounds, 0.073% hits; AID 493087;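 active means activation above the mean of all tested compounds plus 3 SD, set per screening campaign, cut at about 17% in these data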
Target sequence (P14735 whole entry, looked up): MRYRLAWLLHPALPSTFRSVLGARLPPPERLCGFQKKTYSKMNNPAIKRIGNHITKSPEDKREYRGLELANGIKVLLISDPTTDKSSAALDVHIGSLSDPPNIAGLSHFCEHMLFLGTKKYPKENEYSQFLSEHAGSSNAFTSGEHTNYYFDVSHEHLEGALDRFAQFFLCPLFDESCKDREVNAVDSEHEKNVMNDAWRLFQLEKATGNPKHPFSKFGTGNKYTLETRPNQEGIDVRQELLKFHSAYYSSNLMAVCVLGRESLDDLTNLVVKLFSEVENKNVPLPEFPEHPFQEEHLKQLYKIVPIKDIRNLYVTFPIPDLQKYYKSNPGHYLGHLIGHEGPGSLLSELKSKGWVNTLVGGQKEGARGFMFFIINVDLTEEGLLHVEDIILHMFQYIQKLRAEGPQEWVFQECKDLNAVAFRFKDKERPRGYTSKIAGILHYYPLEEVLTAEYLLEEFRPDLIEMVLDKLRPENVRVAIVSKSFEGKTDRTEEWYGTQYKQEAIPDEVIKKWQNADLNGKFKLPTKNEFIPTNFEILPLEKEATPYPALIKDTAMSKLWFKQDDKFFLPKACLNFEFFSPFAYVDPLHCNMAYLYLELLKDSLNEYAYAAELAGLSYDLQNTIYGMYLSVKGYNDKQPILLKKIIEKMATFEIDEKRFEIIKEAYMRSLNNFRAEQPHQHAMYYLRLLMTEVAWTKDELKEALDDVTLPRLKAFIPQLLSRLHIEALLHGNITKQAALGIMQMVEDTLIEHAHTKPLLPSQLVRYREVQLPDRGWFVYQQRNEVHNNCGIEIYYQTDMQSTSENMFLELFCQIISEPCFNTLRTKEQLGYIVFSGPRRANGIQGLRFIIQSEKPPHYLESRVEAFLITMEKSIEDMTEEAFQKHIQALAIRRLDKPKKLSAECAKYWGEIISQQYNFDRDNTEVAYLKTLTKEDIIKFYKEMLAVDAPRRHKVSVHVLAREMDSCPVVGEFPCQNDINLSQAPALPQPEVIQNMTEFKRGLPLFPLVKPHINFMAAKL
TPT1 inhibitor: blocks Candida albicans tRNA 2'-phosphotransferase | recombinant caTPT1, FP RNA substrate dephosphorylation | AID 1962 | inhibition, % at 5 µM | 300,000 compounds, 0.81% hits;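 active means inhibition above the mean of all tested compounds plus 3 SD, set per screening campaign, cut at about 24% in these data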;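 further: plate controls were DMSO alone for no effect and ferristatin control at 100 nM for full effect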
CRFR2-BP antag: CRF-BP/CRF-R2 complex antagonism | 350,000 compounds, 0.59% hits | inhibition, % at 11.8 µM | HEK293 CRF-R2/CRF-BP, CRF-induced calcium fluorescence | AID 588475;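 active means inhibition of the ligand-induced calcium signal above about 50% at the single tested concentration, limit read from the data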
IDE inh: inhibits human insulin-degrading enzyme in HEK cells; inhibition, % at 5.59 µM; 320,000 compounds, 0.41% hits; FAbetaB cleavage, fluorescence polarization; AID 434962; P14735;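 active means percent inhibition above the average of all tested compounds plus 3 SD, set per screening campaign, cut at about 16% in these data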;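 further: IDE supplied by intact live HEK cells; FP after avidin binding of uncleaved biotin substrate so inhibition keeps polarization high; 0% = DMSO wells and 100% = 60 µM reference IDE inhibitor Ii1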
CRFBP-R2 agonist: agonists of human CRF-binding protein/CRF-R2 receptor complex. AID 588473. activation, % at 13.2 µM. 350,000 compounds, 0.46% hits. HEK293 CRF-R2/CRF-BP, calcium dye fluorescence (FLIPR); percent of saturating CRF peptide response;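 active means activation of at least 50%, plus an integration ratio under a set limit after plate pattern correction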;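 further: plate controls were neutral control wells without compound for no effect and CRF at EC100 for full effect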
Myeloid diff MLP: promotes myeloid progenitor differentiation. 360,000 compounds, 1% hits. ER-HoxA9 myeloid progenitors, lysozyme-GFP differentiation, flow cytometry. calls only at 10 µM;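 active means normalized GFP-positive differentiation at or above the plate's own cutoff, the solvent-only control mean plus 3 SD; inconclusive means no clear call, values can overlap the other calls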;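 further: cells exposed to compound for four days before flow analysis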
* = called active by the depositor; i = inactive; ? = inconclusive; nt = no result shown; + = active, no number. Hits are enriched below; roughly 2.6% of the tested compounds scored in any of these assays.

SMILES | IDE cell activ | TPT1 inhibitor | CRFR2-BP antag | IDE inh | CRFBP-R2 agonist | Myeloid diff MLP
COc1ccc(C(c2c(O)cc(C)oc2=O)c2c(O)cc(C)oc2=O)cc1 | 1 | 1 | 4 | -1 | 0 | i
Cc1cccc(NC(=O)COc2cccc3c2CCN(Cc2ccccc2)C3=O)c1C | 2 | -4 | 3 | 2 | -1 | +
COc1cc(/C=C2\SC(=S)N(NC(=O)c3ccccc3OC)C2=O)ccc1O | -68 | nt | -38 | nt | 14 | i
CCn1cc(C=C2C(=O)c3ccccc3C2=O)c2ccccc21 | -2 | nt | -246 | nt | 196* | i
c1ccc(NC2=Nc3ccccc3CS2)cc1 | 7 | -1 | -10 | 4 | 0 | +
O=C(Nc1ccccc1-c1nc2ccccc2[nH]1)c1ccc(N2C(=O)CCC2=O)cc1 | 0 | 3 | 7 | 6 | 5 | +
Cc1nc(-c2ccccc2)sc1-c1nc(-c2cccnc2)ncc1S(=O)(=O)c1ccccc1 | 4 | -3 | 16 | 1 | 3 | +
O=C(CSc1ccccc1F)NC(=O)c1ccccc1Br | -1 | nt | 6 | 3 | -2 | i
CC(=O)c1nnn(-c2c(F)cccc2F)c1C | 8 | -2 | -2 | 2 | -4 | i
O=C(O)c1cc(-c2ccc(/C=C3/SC(=S)N(Cc4ccccc4)C3=O)o2)ccc1Cl | -10 | nt | -235 | nt | 209* | +
CNc1ccc2c3c(cccc13)C(=O)N(C)C2=O | 59* | -63 | -118 | -32 | 170* | +
COc1ccc(C2=CC(c3ccc(Cl)cc3)n3cnnc3N2)cc1OC (centres undefined) | -6 | -5 | -49 | 9 | 80* | i
CCCCCCCCN1[C@@H](CC(=O)O)c2ccc(C(F)(F)F)cc2S1(=O)=O | 3 | -1 | 2 | 0 | -4 | i
CN1C(=O)N(c2ccccc2)C(Nc2nncs2)C1(C)C (centres undefined) | 0 | -4 | 1 | 2 | 2 | +
O=C(O)c1cnc(-c2ccccc2)nc1Sc1ccc(Cl)cc1Cl | -3 | -1 | 97* | 1 | -3 | i
CCOC(=O)c1ccc(NC(=O)c2ncn3c2C(=O)N[C@H](C)C3)cc1 | nt | nt | 7 | nt | -1 | +
COc1ccc(C(=O)CNc2cccc(F)c2)cc1 | 1 | -1 | 1 | 5 | 0 | i
Cn1c(SCC(=O)Nc2nccs2)nnc1C1CC1 | 1 | 0 | -1 | 3 | 2 | i
Nc1ccccc1Nc1cc(-c2ccccc2)nn1-c1ccccc1 | -3 | -1 | -10 | -1 | 0 | +
O=C(NC(=S)NNC(=O)c1cccs1)c1ccc(Br)o1 | -2 | 2 | 19 | -6 | 71* | nt
O=C(COC(=O)C12CC3CC(CC(Cl)(C3)C1)C2)Nc1ccccc1 | 2 | nt | -1 | 0 | 0 | i
O=c1oc(CCO)cc2ccccc12 | -2 | nt | 7 | 1 | 1 | i
Cc1ccccc1N/C(=N/S(=O)(=O)c1ccccc1)c1ccc(F)cc1 | 1 | -2 | 21 | -1 | -6 | +
CC(/C=N\NC(=O)Cn1c(C)nc2ccccc21)=C\c1ccccc1 | 6 | 0 | 8 | -1 | 0 | +
COc1ccc(C/C(N)=N/OC(=O)COc2ccccc2C)cc1 | 6 | 1 | 39 | 1 | 0 | i
SMILES | IDE cell activ | TPT1 inhibitor | CRFR2-BP antag | IDE inh | CRFBP-R2 agonist | Myeloid diff MLP
COc1ccc(OC)c(NC(=O)c2[nH]c(C)c(C(C)=O)c2C)c1 | -2 | 3 | 77* | 1 | -3 | i
O=S(=O)(NCc1cn2ccsc2n1)c1ccc(Oc2ccccc2)cc1 | 0 | -1 | 5 | 2 | -2 | +
COc1ccc2nc(NC(=O)CCc3cc(OC)c(OC)c(OC)c3)sc2c1 | 3 | -1 | 5 | 1 | -2 | i
Cc1cccc(-n2ccc(=O)c(C(=O)Nc3ccc(S(=O)(=O)Nc4nccs4)cc3)n2)c1 | 2 | 1 | 2 | 3 | -1 | +
CC1=CC(C)(C)N(C(=O)c2ccccc2)c2ccccc21 | 4 | 0 | -1 | -5 | -1 | i
Cc1ccc(NC2=CC(=O)CC(C)(C)C2)c(N)c1 | 4 | -5 | 2 | 1 | 0 | +
CCOC(=O)C1=NN(C(=O)Cc2ccccc2)C(O)(c2ccc(Cl)cc2)C1 (centres undefined) | 2 | 1 | -26 | -8 | -2 | i
C[n+]1ccccc1/C=C/c1ccc(F)c(F)c1 | 0 | -1 | 21 | -2 | 3 | i
COC(=O)CN1C(=O)COc2ccc(S(=O)(=O)NCc3ccc(Cl)cc3)cc21 | 4 | 2 | 99* | 0 | 1 | i
CC(C)n1cc(-c2nc(C(=O)NN)cs2)c(=O)n(Cc2ccccc2)c1=O | -3 | -2 | -15 | 3 | -1 | +
CC(=O)Nc1ccc(Nc2nc(C)c([N+](=O)[O-])c(Nc3ccc(NC(C)=O)cc3)n2)cc1 | 4 | 3 | -7 | 3 | -2 | i
COc1ccc(CCNC(=O)C2CCCN(c3ncccn3)C2)cc1 (centres undefined) | 3 | -1 | 5 | 7 | 1 | i
CCN(CC)C(=O)c1sc(NC(=O)c2ccc(C)c([N+](=O)[O-])c2)c(C#N)c1C | 6 | -1 | 18 | 3 | 4 | i
c1ccc2c(c1)CC1(CCCCC1)n1nnnc1-2 | 1 | 0 | 8 | 8 | 4 | +
Cc1ccc(N(CC(=O)Nc2cccc(C)c2)S(=O)(=O)c2cccc3nonc23)cc1 | 3 | -3 | 2 | 7 | 0 | i
COC(=O)[C@]12CCCCC=C1N(CCc1ccc(OC)c(OC)c1)C(=O)[C@H](CC(=O)NCc1cccc(C(F)(F)F)c1)C2 | nt | nt | nt | nt | nt | i
Cc1cc(Br)ccc1NC(=O)CNC(=O)Cn1ncc(Cl)c(Cl)c1=O | 3 | 0 | 87* | 7 | -1 | ?
CC(C)Oc1ccc(S(=O)(=O)N2CCOCC2)cc1NC(=O)CSC(=S)N1CCCC1 | nt | nt | 17 | nt | 1 | +
CC(NC(=O)/C(C#N)=C1\N=C(NC(=O)c2cccs2)c2ccccc21)c1ccccc1 (centres undefined) | -4 | 9 | -16 | 0 | -1 | +
COc1ccc(NC(=O)COC(=O)CCC(=O)c2cccs2)cc1OC | -1 | nt | 1 | 6 | 0 | i
O=C(NCc1ccccc1F)C1CCCN1C(=O)Nc1ccc(F)cc1 (centres undefined) | 4 | -1 | 0 | 6 | 0 | i

Compound activity (PubChem BioAssay)
